# Values joined by “and” are separate entries in the source; they are usually repeats but may differ in a detail not shown here. Identical values can stand only once. Records with an inconclusive call do not appear. A call without a number means that no potency is given here. More than one record can exist for a structure, and the calls need not agree. Active and inactive are the calls of the source. Unless noted, calls follow the shape of the full dose curve.
# Columns and labels:
# [1] = Nuclear factor erythroid 2-related factor 2/antioxidant responsive element (Nrf2/ARE) small molecule agonists: qHTS cell viability counter screen in human keratinocytes (AID 1919968; active = well fitted curve in the direction sought with a large enough effect in the repeat runs; an effect the other way counts as inactive or inconclusive; also: nearly all actives have a fitted effect of over 55% in size)
# Summary of the method: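 CellTiter-Fluor fluorescence, read 1 h after reagent, gave viability in the same wells as the ARE-luciferase assay. KeratinoSens cells (1,500/well) had 23 h compound exposure at 37 C/5% CO2 following 5 h plating.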
# [2] = Nuclear factor erythroid 2-related factor 2/antioxidant responsive element (Nrf2/ARE) small molecule agonists: luciferase reporter gene qHTS assay in human keratinocytes (AID 1919969); also: nearly all actives have a fitted effect of over 35% in size; also: potency is read from the fitted curve at half-maximal effect
# [3] = target: Gonadotropin-releasing hormone receptor (Homo sapiens) (UniProt P30968); test: Human gonadotropin-releasing hormone receptor (GnRHR) small molecule agonists, calcium flux assay in GnRHR-HEK293 cells (AID 1920063); also: nearly all actives have a fitted effect of over 35% in size
# Gonadotropin-releasing hormone receptor (Homo sapiens), sequence (P30968 whole entry, looked up): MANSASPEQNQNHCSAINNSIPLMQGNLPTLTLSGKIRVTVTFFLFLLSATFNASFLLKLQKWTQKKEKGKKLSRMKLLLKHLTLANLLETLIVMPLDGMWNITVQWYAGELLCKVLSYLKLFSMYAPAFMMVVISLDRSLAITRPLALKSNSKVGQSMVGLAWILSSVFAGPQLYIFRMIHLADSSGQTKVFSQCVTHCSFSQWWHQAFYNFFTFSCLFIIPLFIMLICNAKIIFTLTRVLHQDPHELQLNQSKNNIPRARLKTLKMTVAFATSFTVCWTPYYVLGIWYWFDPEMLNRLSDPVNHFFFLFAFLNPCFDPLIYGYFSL
# Summary of the method: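 Agonist mode: compounds at 15 concentrations, in triplicate, went onto calcium dye-loaded GnRHR-HEK293 cells. Intracellular calcium was then followed as 480/540 nm fluorescence at 1 s intervals over 3 min.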
# [4] = target: KiSS-1 receptor (Homo sapiens) (UniProt Q969F8); test: Human kisspeptin (KISS1R) small molecule agonists, calcium flux assay in KISS1R-HEK293 cells (AID 1920064; active = well fitted curve in the direction sought with a large enough effect in the repeat runs; an effect the other way counts as inactive or inconclusive)
# KiSS-1 receptor (Homo sapiens), sequence (Q969F8 whole entry, looked up): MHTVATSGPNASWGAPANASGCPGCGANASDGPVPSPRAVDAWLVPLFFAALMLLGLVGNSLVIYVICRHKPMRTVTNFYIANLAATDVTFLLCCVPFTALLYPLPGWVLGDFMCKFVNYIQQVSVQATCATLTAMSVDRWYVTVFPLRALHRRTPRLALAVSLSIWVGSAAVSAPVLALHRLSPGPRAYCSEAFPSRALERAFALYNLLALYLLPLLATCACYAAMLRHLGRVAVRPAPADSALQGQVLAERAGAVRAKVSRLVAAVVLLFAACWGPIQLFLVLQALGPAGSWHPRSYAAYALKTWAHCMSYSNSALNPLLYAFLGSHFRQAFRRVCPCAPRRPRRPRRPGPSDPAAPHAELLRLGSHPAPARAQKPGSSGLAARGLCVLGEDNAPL
# Summary of the method: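 Agonist mode: intracellular calcium rise tracked at 1 s intervals over 3 min (480/540 nm) immediately after compound addition to dye-loaded KISS1R-HEK293 stable cells. Each compound tested at 15 concentrations in triplicate.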
# [5] = G protein-coupled receptor (GPCR) small molecule agonists, calcium flux assay: HEK293 wild type cell line counter screen (AID 1920065)
# Summary of the method: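 Calcium flux counter screen: compound added in agonist mode at 15 concentrations in triplicate to dye-loaded parental HEK293 cells. Fluorescence (480/540) read kinetically for 3 min; ATP served as positive control.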
# [6] = p53 small molecule agonists, cell-based qHTS assay with human liver microsomes (AID 1963577);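 also: p53 response element beta-lactamase reporter cells with liver microsomes plus NADPH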
# Summary of the method: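 Steps: plate p53RE-bla cells, incubate 5 h at 37 C; add compound in DMSO; add microsomes (0.5 mg/mL final) and NADPH (0.5 mg/mL final); incubate 16 h at 37 C; add LiveBLAzer, 2 h RT; read fluorescence.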
# [7] = p53 small molecule agonists, cell-based qHTS assay with rat liver microsomes (AID 1963578)
# Summary of the method: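 Metabolic activation is supplied by rat liver microsomes with NADPH (each 0.5 mg/mL final). p53RE-bla cells incubate with compound 16 h at 37 C; reporter activity is measured by LiveBLAzer fluorescence.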
# [8] = p53 small molecule agonists, cell-based qHTS assay with human liver microsomes: qHTS cell viability counter screen (AID 1963579); also: nearly all actives have a fitted effect of over 45% in size
# Summary of the method: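 After the 460/530 nm beta-lactamase read, CellTiter-Glo was added to the same wells and luminescence measured after 30 min at room temperature, giving viability of p53RE-bla cells treated 16 h with compounds plus microsomes and NADPH.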
# [9] = p53 small molecule agonists, cell-based qHTS assay with rat liver microsomes: qHTS cell viability counter screen (AID 1963580); also: nearly all actives have a fitted effect of over 45% in size
# Summary of the method: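 After the beta-lactamase ratio was read, CellTiter-Glo was added to the same wells and luminescence measured at 30 min; cells had been treated 16 h at 37 C with compounds, rat liver microsomes and NADPH (0.5 mg/mL final each).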
# [10] = p53 small molecule agonists, cell-based qHTS assay: qHTS cell viability counter screen (AID 1963581); also: nearly all actives have a fitted effect of over 45% in size
# Summary of the method: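 Counter screen read by CellTiter-Glo luminescence (ATP content, 30 min at room temperature), run in the same wells as the beta-lactamase reporter read. HCT-116 p53RE-bla cells saw compounds for 16 h at 37 C.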
# [11] = p53 small molecule agonists, cell-based qHTS assay (AID 1963582; active = well fitted activation curve with a large enough effect in the signal ratio in the repeat runs, not every such curve was filed as active; the % refers to the signal ratio)
# Summary of the method: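 Read-out is beta-lactamase FRET fluorescence after 2 h at room temperature with LiveBLAzer B/G substrate. p53 response element-bla cells were treated 16 h at 37 C with compounds in DMSO, added 5 h after seeding.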
# [12] = target: 5-hydroxytryptamine receptor 2A (Homo sapiens) (UniProt P28223); test: 5-hydroxytryptamine receptor 2A (HTR2A) small molecule antagonists, cell-based qHTS assay (AID 1963586); also: nearly all actives have a fitted effect of over 45% in size
# 5-hydroxytryptamine receptor 2A (Homo sapiens), sequence (P28223 whole entry, looked up): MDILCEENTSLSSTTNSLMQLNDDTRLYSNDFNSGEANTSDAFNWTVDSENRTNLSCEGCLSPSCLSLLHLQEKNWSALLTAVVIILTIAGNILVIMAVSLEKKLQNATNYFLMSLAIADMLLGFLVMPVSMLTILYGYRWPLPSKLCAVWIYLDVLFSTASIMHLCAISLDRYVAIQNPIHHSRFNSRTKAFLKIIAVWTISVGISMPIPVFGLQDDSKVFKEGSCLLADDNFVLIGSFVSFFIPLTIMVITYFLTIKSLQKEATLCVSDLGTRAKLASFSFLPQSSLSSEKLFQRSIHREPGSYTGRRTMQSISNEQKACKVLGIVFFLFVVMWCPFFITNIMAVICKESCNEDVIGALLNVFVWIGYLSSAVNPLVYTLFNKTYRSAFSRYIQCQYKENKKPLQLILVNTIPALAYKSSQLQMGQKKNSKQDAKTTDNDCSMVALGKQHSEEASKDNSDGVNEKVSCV
# Summary of the method: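 CHO cells stably expressing human HTR2A were plated for 18 h at 37 C, then loaded with calcium dye for 1 h. Compounds were preincubated 5 min at room temperature before DOI (4 nM solution) was added. Kinetic fluorescence was read for 3 min.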
# [13] = target: 5-hydroxytryptamine receptor 2A (Homo sapiens) (UniProt P28223); test: 5-hydroxytryptamine receptor 2A (HTR2A) small molecule agonists, cell-based qHTS assay (AID 1963587); also: nearly all actives have a fitted effect of over 30% in size
# Summary of the method: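 CHO cells stably expressing human HTR2A, plated 18 h, loaded with calcium dye 1 h at 37 C. Agonist mode: compounds added and intracellular calcium fluorescence recorded kinetically for 2 min at 1 sec intervals.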
# [14] = target: Muscarinic acetylcholine receptor M1 (Homo sapiens) (UniProt P11229); test: Cholinergic receptor muscarinic 1 (CHRM1) small molecule agonists, cell-based qHTS assay (AID 1963589); also: nearly all actives have a fitted effect of over 35% in size
# Muscarinic acetylcholine receptor M1 (Homo sapiens), sequence (P11229 whole entry, looked up): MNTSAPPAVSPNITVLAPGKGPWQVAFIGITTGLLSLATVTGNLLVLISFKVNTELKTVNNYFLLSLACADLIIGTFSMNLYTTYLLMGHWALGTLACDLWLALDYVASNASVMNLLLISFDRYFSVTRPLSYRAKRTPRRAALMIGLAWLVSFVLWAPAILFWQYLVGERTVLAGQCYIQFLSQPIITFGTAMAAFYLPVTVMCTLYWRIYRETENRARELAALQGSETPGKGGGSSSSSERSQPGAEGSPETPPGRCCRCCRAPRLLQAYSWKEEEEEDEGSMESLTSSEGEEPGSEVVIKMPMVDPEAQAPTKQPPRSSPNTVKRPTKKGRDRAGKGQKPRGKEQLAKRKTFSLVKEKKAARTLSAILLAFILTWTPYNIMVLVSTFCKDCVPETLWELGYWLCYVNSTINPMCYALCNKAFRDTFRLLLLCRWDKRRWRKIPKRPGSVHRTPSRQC
# Summary of the method: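 Agonist-mode calcium-flux screen: compounds at 15 concentrations, three independent runs, were pin-transferred onto dye-loaded human CHRM1-CHO cells. Fluorescence was then recorded kinetically every second over minutes.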
# [15] = cAMP Responsive Elements (CRE) small molecule agonists, cell-based qHTS assay (AID 1963590)
# Summary of the method: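 Agonist mode: compound added to CRE-bla HEK 293T cells (2,000/well, 18 h after plating) for 3 h at 37 C/5% CO2. Reporter activity detected via FRET beta-lactamase substrate, 2 h room-temperature loading.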
# [16] = cAMP Responsive Elements (CRE) small molecule antagonists, cell-based qHTS assay (AID 1963591; active = well fitted inhibition curve with a large enough effect in the signal ratio in the repeat runs, not every such curve was filed as active; the % refers to the signal ratio)
# Summary of the method: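 Antagonist mode: compounds are added alongside the adenylyl cyclase activator NKH477 (0.25 uM final) to CRE-bla HEK293T cells for 3 h. LiveBLAzer FRET substrate, 2 h at room temperature, reports bla expression.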
# [17] = target: Beta-2 adrenergic receptor (Homo sapiens) (UniProt P07550); test: Adrenergic beta2 receptor (ADRB2) small molecule agonists, cell-based qHTS assay (AID 1963593);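 also: CHO cells stably overexpressing human ADRB2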
# Beta-2 adrenergic receptor (Homo sapiens), sequence (P07550 whole entry, looked up): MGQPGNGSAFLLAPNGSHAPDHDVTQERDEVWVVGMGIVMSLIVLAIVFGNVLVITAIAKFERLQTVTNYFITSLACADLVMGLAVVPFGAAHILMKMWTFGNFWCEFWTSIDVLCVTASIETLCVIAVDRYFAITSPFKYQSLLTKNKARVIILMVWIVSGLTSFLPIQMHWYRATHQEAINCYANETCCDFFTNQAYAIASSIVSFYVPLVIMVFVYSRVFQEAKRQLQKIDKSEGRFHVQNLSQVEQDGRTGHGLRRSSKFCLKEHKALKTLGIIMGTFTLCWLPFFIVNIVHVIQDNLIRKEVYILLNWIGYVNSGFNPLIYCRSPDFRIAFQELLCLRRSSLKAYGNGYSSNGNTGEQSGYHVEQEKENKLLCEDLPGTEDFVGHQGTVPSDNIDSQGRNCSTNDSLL
# Summary of the method: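 CHO cells stably over-expressing ADRB2 were plated overnight at 37C, then dosed with compounds plus a stimulation mix containing 100uM IBMX and 25uM Ro-20-1724 for 0.5hr at room temperature. cAMP was measured by HTRF competition, 1hr.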
# [18] = target: D(2) dopamine receptor (Homo sapiens) (UniProt P14416); test: Dopamine D2 receptor (DRD2) small molecule antagonists, cell-based qHTS assay (AID 1963595; active = well fitted inhibition curve with a large enough effect in the signal ratio in the repeat runs, with a control signal flat; the % refers to the signal ratio)
# D(2) dopamine receptor (Homo sapiens), sequence (P14416 whole entry, looked up): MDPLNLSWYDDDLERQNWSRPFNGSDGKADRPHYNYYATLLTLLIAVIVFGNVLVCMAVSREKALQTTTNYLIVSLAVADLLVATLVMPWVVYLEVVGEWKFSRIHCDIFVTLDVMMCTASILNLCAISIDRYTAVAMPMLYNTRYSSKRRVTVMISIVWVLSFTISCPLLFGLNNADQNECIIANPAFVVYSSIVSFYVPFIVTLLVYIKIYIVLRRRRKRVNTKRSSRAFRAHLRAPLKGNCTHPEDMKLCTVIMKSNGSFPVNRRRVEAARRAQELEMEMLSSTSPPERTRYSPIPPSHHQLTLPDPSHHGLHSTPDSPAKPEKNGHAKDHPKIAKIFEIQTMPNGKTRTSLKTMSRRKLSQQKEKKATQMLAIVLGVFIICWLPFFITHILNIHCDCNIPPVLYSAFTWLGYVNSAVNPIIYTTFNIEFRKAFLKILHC
# Summary of the method: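 HEK293 cells stably expressing DRD2, preincubated with 0.1 mM Ro20-1724 and compounds 10 min, were stimulated with 200 nM NKH477 plus 12 nM quinpirole for 30 min at room temperature; cAMP measured by HTRF (665/620 nm).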
# [19] = target: Beta-2 adrenergic receptor (Homo sapiens) (UniProt P07550); test: Adrenergic beta2 receptor (ADRB2) small molecule antagonists, cell-based qHTS assay (AID 1963592); also: series mostly up to about 92 µM; nearly all actives have a fitted effect of over 50% in size
# Summary of the method: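 Assay format: CHO-ADRB2 cells, 18-20hr seeding at 37C/5% CO2, then compound plus 1nM isoproterenol agonist mix for 0.5hr RT. Homogeneous time-resolved fluorescence cAMP detection after 1hr, expressed as 665/615 nm ratio.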
# [20] = target: D(2) dopamine receptor (Homo sapiens) (UniProt P14416); test: Dopamine D2 receptor (DRD2) small molecule agonists, cell-based qHTS assay (AID 1963594); also: nearly all actives have a fitted effect of over 35% in size
# Summary of the method: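 HEK293 cells stably expressing human DRD2, pre-treated with PDE inhibitor Ro20-1724 (0.1 mM final) and compound 10 min at room temperature, then stimulated with NKH477 (200nM […]) for 30 min. cAMP read by HTRF (665/620 nm).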
structure (smiles),measurement,setting,value
CN(C)CCOCCN(C)C,Potency,[1],inactive
same,Potency,[2],inactive
same,Potency,[3],inactive
same,Potency,[4],inactive
same,Potency,[5],inactive
same,Potency,[6],inactive
same,Potency,[7],inactive
same,Potency,[8],inactive
same,Potency,[9],inactive
same,Potency,[10],inactive
same,Potency,[11],inactive
same,Potency,[12],inactive
same,Potency,[13],inactive
same,Potency,[14],inactive
same,Potency,[15],inactive
same,Potency,[16],inactive
same,Potency,[17],inactive
same,Potency,[18],inactive
COc1ccc(O)cc1,Potency,[1],inactive
same,Potency,[2],inactive
same,Potency,[3],inactive
same,Potency,[4],inactive
same,Potency,[5],inactive
same,Potency,[6],inactive
same,Potency,[7],inactive
same,Potency,[8],inactive
same,Potency,[9],inactive
same,Potency,[10],inactive
same,Potency,[11],inactive
same,Potency,[12],inactive
same,Potency,[13],inactive
same,Potency,[14],inactive
same,Potency,[15],inactive
same,Potency,[16],inactive
same,Potency,[19],inactive
same,Potency,[17],inactive
same,Potency,[20],inactive
same,Potency,[18],inactive
CC(C)=CCCC(C)CCO (configuration not stated),Potency,[1],inactive
same,Potency,[2],inactive
same,Potency,[3],inactive
same,Potency,[4],inactive
same,Potency,[5],inactive
same,Potency,[6],inactive
same,Potency,[7],inactive
same,Potency,[8],inactive
same,Potency,[9],inactive
same,Potency,[10],inactive
same,Potency,[11],inactive
same,Potency,[12],inactive
same,Potency,[13],inactive
same,Potency,[15],inactive
same,Potency,[19],inactive
same,Potency,[20],inactive
same,Potency,[18],inactive
Cc1cn([C@H]2C[C@H](N=[N+]=[N-])[C@@H](CO)O2)c(=O)[nH]c1=O,Potency,[1],inactive
same,Potency,[2],inactive
same,Potency,[3],inactive
same,Potency,[4],inactive
same,Potency,[5],inactive
same,Potency,[6],inactive
same,Potency,[7],inactive
same,Potency,[8],inactive
same,Potency,[9],inactive
same,Potency,[10],inactive
same,Potency,[11],inactive
same,Potency,[15],inactive
same,Potency,[16],inactive
same,Potency,[19],inactive
same,Potency,[17],inactive
same,Potency,[20],inactive
same,Potency,[18],inactive
CN(C)c1nc(N(C)C)nc(N(C)C)n1,Potency,[1],inactive
same,Potency,[2],3.94 µM (active) and inactive
same,Potency,[3],inactive
same,Potency,[4],inactive
same,Potency,[5],inactive
same,Potency,[6],inactive
same,Potency,[7],inactive
same,Potency,[8],inactive
same,Potency,[9],inactive
same,Potency,[10],inactive
same,Potency,[11],inactive
same,Potency,[15],inactive
same,Potency,[16],inactive
same,Potency,[19],inactive
same,activation,[17],17.3% [at 8.39 µM] (inactive)
same,Potency,[20],inactive
same,Potency,[18],inactive
NNCCc1ccccc1,Potency,[1],inactive
same,Potency,[2],3.87 µM (active) and 8.41 µM (active)
same,Potency,[3],inactive
same,Potency,[4],inactive
same,Potency,[5],inactive
same,Potency,[6],inactive
same,Potency,[7],inactive
same,Potency,[8],inactive
same,Potency,[9],inactive
same,Potency,[10],inactive
same,Potency,[11],inactive
same,Potency,[15],inactive
same,Potency,[16],inactive
same,Potency,[20],inactive
same,Potency,[18],inactive
CN/C(=C\[N+](=O)[O-])NCCSCc1csc(CN(C)C)n1,Potency,[1],inactive
same,Potency,[2],inactive
same,Potency,[3],inactive
same,Potency,[4],inactive
same,Potency,[5],inactive
same,Potency,[6],inactive
same,Potency,[7],inactive
same,Potency,[8],inactive
same,Potency,[9],inactive
same,Potency,[10],inactive
same,Potency,[11],inactive
same,Potency,[15],inactive
same,Potency,[16],inactive
same,Potency,[19],inactive
same,Potency,[17],inactive
same,Potency,[20],inactive
same,Potency,[18],inactive
CCC1(c2ccccc2)C(=O)NCNC1=O,Potency,[1],inactive
same,Potency,[2],inactive
same,Potency,[3],inactive
same,Potency,[4],inactive
same,Potency,[5],inactive
same,Potency,[6],inactive
same,Potency,[7],inactive
same,Potency,[8],inactive
same,Potency,[9],inactive
same,Potency,[10],inactive
same,Potency,[11],inactive
same,Potency,[15],inactive
same,Potency,[16],inactive
same,Potency,[19],inactive
same,Potency,[20],inactive
same,Potency,[18],inactive
